Sampled rows, rich in hits. Any-hit rate of the full collection: about 2.6%.
Bim-Mcl-1 – disrupts Bim peptide binding to human Mcl-1; Q07820; Bead-based flow cytometry, Bim peptide-Mcl-1 binding; inhibition, % at 10 µM; 0.1% of 190,000 active; in the data active means inhibition above about 40%
Target sequence (Q07820 whole entry, looked up): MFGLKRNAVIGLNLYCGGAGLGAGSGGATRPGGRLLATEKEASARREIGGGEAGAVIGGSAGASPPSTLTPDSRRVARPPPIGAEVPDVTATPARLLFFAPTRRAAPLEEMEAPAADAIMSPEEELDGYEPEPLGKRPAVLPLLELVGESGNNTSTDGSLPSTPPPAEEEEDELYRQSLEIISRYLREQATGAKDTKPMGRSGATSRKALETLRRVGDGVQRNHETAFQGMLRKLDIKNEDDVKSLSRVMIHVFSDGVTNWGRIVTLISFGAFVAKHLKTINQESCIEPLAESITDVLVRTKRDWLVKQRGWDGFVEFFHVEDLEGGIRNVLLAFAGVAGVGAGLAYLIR
eIF4E 4G PPI – eIF4E/eIF4G interaction inhibition in translation initiation. AID 782. TR-FRET eIF4E-eIF4GI(517-606) binding, 2 h. inhibition, % at 21.7 µM. 0.37% of 220,000 active. P63073+Q04637;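 active means inhibition above about 30%, limit read from the data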
Mcl1 Noxa PPI – disrupts binding of human Mcl-1 to Noxa peptide | Q07820 | TR-FRET Mcl-1/Noxa peptide binding, 2 h | inhibition, % at 21.7 µM | 1.5% of 220,000 active | AID 1022;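 active means compounds that cut the protein-peptide binding signal by more than 50% relative to plate controls in a single-dose test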;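 further: His-tagged Mcl-1 with rhodamine Noxa BH3 peptide and terbium anti-His antibody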
MCL1 BIM primary – MCL1-BIM-BH3 interaction inhibition (human); Q07820; GST-MCL1 / FITC-Bim-BH3 fluorescence polarization; inhibition, % at 10.9 µM; 0.68% of 320,000 active; AID 2057;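 active means inhibition above the mean inhibition of all tested compounds plus 3 SD, set per campaign, cut at about 40% in these data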;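 further: higher means more loss of mP so more displacement of Bim peptide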
Mcl1 Bid PPI – disrupts binding of human Mcl-1 to Bid peptide; TR-FRET Mcl-1/Bid-Dy647 peptide binding, 1536-well; AID 1021; inhibition, % at 21.7 µM; 0.97% of 220,000 active;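 active means compounds that cut the binding signal by more than half at the single screening dose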;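 further: His-tagged Mcl-1 with europium anti-His antibody binding Bid BH3 peptide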
14-3-3 Bad inh – disrupts binding of bovine 14-3-3 zeta to phospho-Bad peptide; P63103; TR-FRET 14-3-3zeta/Dy647-pBad peptide displacement, 1 h; inhibition, % at 21.7 µM; 0.71% of 220,000 active; AID 781;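 active means inhibition above about 70%, limit read from the data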
Bcl-xL conf – Bcl-xL (human) inhibition, MCL1 counter-screen confirmation; shares compounds with MCL1 BIM primary; GST-Bcl-xL / FITC-Bim BH3 peptide FP binding; inhibition, % at 10.9 µM; 54% of 1,700 active; AID 2166;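 active means inhibition above a cutoff equal to the mean inhibition of all tested compounds plus 3 SD, cut at about 30% in these data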
MCL1 inh confirm – MCL1-BIM-BH3 interaction inhibition, confirmation; shares compounds with MCL1 BIM primary; GST-MCL1 / FITC-Bim-BH3 fluorescence polarization; inhibition, % at 10.9 µM; 61% of 1,700 active;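 active means inhibition above the average of all tested compounds plus 3 SD, cut at about 40% in these data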
Of the large screens only hits and unclear results are named; the others gave an inactive call (follow-up assays come after a bar, where shown).

CN1CCN(C(c2ccc(Br)cc2)c2cc(Cl)c3cccnc3c2O)CC1 (configuration not stated)	MCL1 BIM primary 40 (no result: Bim-Mcl-1, eIF4E 4G PPI, Mcl1 Noxa PPI, Mcl1 Bid PPI, 14-3-3 Bad inh) | Bcl-xL conf 47 | MCL1 inh confirm 106
C#CCOCCOCCOCCNc1nc(N2CCN(C(=O)[C@H](CCC(=O)O)n3cc(C(N)CC(C)C)nn3)CC2)nc(N2CCN(C(=O)[C@H](Cc3cc4ccccc4[nH]3)n3cc(C(N)CC(C)C)nn3)CC2)n1 (some centres not stated)	none
CC1(O)C(=O)C=C2C=C(C3CC3)OC=C2C1=O (configuration not stated)	none (no result: Bim-Mcl-1, eIF4E 4G PPI, Mcl1 Noxa PPI, Mcl1 Bid PPI, 14-3-3 Bad inh)
Clc1ccc(-c2ncc3ccccn23)cc1	none
COc1ccc(OC)c2c1C(=O)C(Cl)=C(Cl)C2=O	Mcl1 Noxa PPI 99, MCL1 BIM primary 71 (no result: Bim-Mcl-1) | Bcl-xL conf 47 | MCL1 inh confirm 65
COc1cc2c3nnc(-c4ccc(F)cc4)c-3cn(Cc3ccccc3)c2cc1OC	MCL1 BIM primary 68.4 | Bcl-xL conf 63.8 | MCL1 inh confirm 63.1
O=C1/C(=N\S(=O)(=O)c2cccs2)C([n+]2cccc(Cc3ccccc3)c2)=C([O-])c2ccccc21	MCL1 BIM primary active (no result: Bim-Mcl-1) | Bcl-xL conf active | MCL1 inh confirm active
COc1cccc(CNCc2cc(OC)cc(OC)c2)c1	none (no result: Bim-Mcl-1, eIF4E 4G PPI, Mcl1 Noxa PPI, Mcl1 Bid PPI, 14-3-3 Bad inh)
N#Cc1cccc(NC(=O)CN2CCN(Cc3ccccc3)CC2)c1	none (no result: Bim-Mcl-1, eIF4E 4G PPI, Mcl1 Noxa PPI, Mcl1 Bid PPI, 14-3-3 Bad inh)
Cc1ccccc1C1C(C#N)=C2N=C(N)c3c(sc4c3CCCCC4)N2C2=C1C(=O)CC(C)(C)C2 (configuration not stated)	MCL1 BIM primary 54 | Bcl-xL conf 39 | MCL1 inh confirm 51
CCCN(CC(=O)Nc1ccccc1OC)C(=O)c1ccc(=O)[nH]c1	none (no result: Bim-Mcl-1, eIF4E 4G PPI, Mcl1 Noxa PPI, Mcl1 Bid PPI, 14-3-3 Bad inh)
Cn1c2ccccc2c2cc(/C=N/NC(=O)c3cc(O)ccc3O)ccc21	MCL1 BIM primary 57.0 (no result: Bim-Mcl-1, eIF4E 4G PPI, Mcl1 Noxa PPI, Mcl1 Bid PPI, 14-3-3 Bad inh) | Bcl-xL conf 62.2 | MCL1 inh confirm 93.5
CC1(O)C(=O)C=C2C=C(c3ccsc3)OC=C2C1=O (configuration not stated)	MCL1 BIM primary 51.8 (no result: Bim-Mcl-1, eIF4E 4G PPI, Mcl1 Noxa PPI, Mcl1 Bid PPI, 14-3-3 Bad inh) | Bcl-xL conf 33.4 | MCL1 inh confirm 73.3
COc1ccc(CNC(=O)c2cccc(-c3ccc(C)c4ccccc34)n2)cc1	none
O=C(CSc1nnc(-c2ccc(Cl)cc2Cl)n1C1CCCCC1)N1CCCC1	none
O=S(=O)(c1cnc[nH]1)N1CCN(C(c2ccc(F)cc2)c2ccc(F)cc2)CC1	none (no result: Bim-Mcl-1, eIF4E 4G PPI, Mcl1 Noxa PPI, Mcl1 Bid PPI, 14-3-3 Bad inh)
COc1ccc(C(=O)N2CCn3c(C)ccc3C2C)cc1 (configuration not stated)	MCL1 BIM primary 49.2 | Bcl-xL conf inactive | MCL1 inh confirm inactive
O=C(O)C1CCN(S(=O)(=O)/C=C/c2ccccc2)CC1	none
CC(C)(C)NC(=O)NC(=O)CSc1ccc(S(=O)(=O)N2CCCCC2)cn1	none (no result: Bim-Mcl-1, eIF4E 4G PPI, Mcl1 Noxa PPI, Mcl1 Bid PPI, 14-3-3 Bad inh)
COc1ccc(-c2ccc(SCC(=O)NC3CCCCC3)nn2)cc1OC	none (no result: Bim-Mcl-1, eIF4E 4G PPI, Mcl1 Noxa PPI, Mcl1 Bid PPI, 14-3-3 Bad inh)
CC(=O)c1ccc2c(c1)N(CCCN1CCC(CCO)CC1)c1ccccc1S2	MCL1 BIM primary 43.6 (no result: Bim-Mcl-1, eIF4E 4G PPI, Mcl1 Noxa PPI, Mcl1 Bid PPI, 14-3-3 Bad inh) | Bcl-xL conf inactive | MCL1 inh confirm inactive
CCCCn1c(N)c(NCCC)c(=O)[nH]c1=O	MCL1 BIM primary 50 | Bcl-xL conf inactive | MCL1 inh confirm inactive
O=C(NCCN1CCOCC1)c1ccc(/C=C2\Sc3ccccc3N(Cc3ccccc3F)C2=O)cc1	none (no result: Bim-Mcl-1, eIF4E 4G PPI, Mcl1 Noxa PPI, Mcl1 Bid PPI, 14-3-3 Bad inh)
O=c1c(Oc2ccccc2F)coc2cc(OCc3cnn(-c4ccccc4)c3)ccc12	none
COC(=O)CCC(=O)OC1(C)C(=O)C=C2C=C(c3ccsc3)OC=C2C1=O (configuration not stated)	MCL1 BIM primary 51.4 (no result: Bim-Mcl-1, eIF4E 4G PPI, Mcl1 Noxa PPI, Mcl1 Bid PPI, 14-3-3 Bad inh) | Bcl-xL conf inactive | MCL1 inh confirm 76.5
O=C1C=C(O)c2c(O)cc(O)c(O)c2C1=O	MCL1 BIM primary 95.0 (no result: Bim-Mcl-1, eIF4E 4G PPI, Mcl1 Noxa PPI, Mcl1 Bid PPI, 14-3-3 Bad inh) | Bcl-xL conf inactive | MCL1 inh confirm 96.8
COc1c(O)cccc1[C@H](O)C1CCN(CCc2ccc(F)cc2)CC1	MCL1 BIM primary 56 (no result: Bim-Mcl-1, eIF4E 4G PPI, Mcl1 Noxa PPI, Mcl1 Bid PPI, 14-3-3 Bad inh) | Bcl-xL conf 56 | MCL1 inh confirm 60
O=S(=O)(NCc1ccco1)c1cccc2cccnc12	MCL1 BIM primary 154 | Bcl-xL conf inactive | MCL1 inh confirm inactive
Cc1ccccc1-n1c(C)cc(/C=N/Nc2ccc([N+](=O)[O-])cn2)c1C	none

Screens as filed in PubChem BioAssay.
